From PubChem
Sm TGR inh – inhibitors of Schistosoma mansoni thioredoxin glutathione reductase | AID 485364 | Potency, µM (doses to about 114 µM), for inactives: at the highest dose activity change, negative = inhibition, usual class: inhibitors | purified TGR, DTNB reduction, TNB absorbance 405 nm | 360,000 compounds, 3% hits | Q962Y6; note: % is set by controls: 0 for no effect and ±100 for the full control effect; nearly all actives have a fitted effect of over 60% in size
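TGR 20 nM + NADPH 100 uM (dispensed conc.), cpd preinc 15 min RT; start with NADPH (500 uM addition) then DTNB (15 mM addition). Kinetic TNB absorbance, 405 nm filter. Four-parameter Hill fit across titration.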
AmpC detergent – inhibitors of E. coli AmpC beta-lactamase with detergent. 370,000 compounds, 0.041% hits. AmpC hydrolysis of nitrocefin, absorbance 480 nm, 0.01% Triton. P00811. Potency, µM (series often up to 114 µM), for the others: at the highest dose activity change, negative = inhibition, actives largely listed as inhibitors;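 note: 0% = no-compound wells and -100% = no-enzyme wells; nearly all actives have a fitted effect of over 25% in size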
Target sequence (P00811 whole entry, looked up): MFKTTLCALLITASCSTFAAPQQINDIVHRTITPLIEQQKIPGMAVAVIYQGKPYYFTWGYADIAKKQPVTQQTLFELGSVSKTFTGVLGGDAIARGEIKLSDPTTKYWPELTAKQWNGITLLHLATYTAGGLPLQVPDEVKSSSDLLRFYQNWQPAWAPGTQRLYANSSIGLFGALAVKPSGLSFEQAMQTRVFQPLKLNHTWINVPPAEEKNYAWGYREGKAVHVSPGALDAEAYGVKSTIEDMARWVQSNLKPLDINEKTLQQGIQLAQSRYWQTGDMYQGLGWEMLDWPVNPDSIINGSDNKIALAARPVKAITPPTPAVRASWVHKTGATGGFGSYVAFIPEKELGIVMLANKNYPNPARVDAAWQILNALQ
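AmpC (5.3 nM in the dispensed reagent) in 20 mM phosphate pH 7.0 with 0.01% (detergent screen) or 0.0001% Triton X-100 was preincubated with compounds for 15 min at room temperature. Nitrocefin was then added from an 800 uM solution, and hydrolysis was followed at 480 nm.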
SARS PLpro yeast – inhibitors of SARS-CoV papain-like protease in yeast; S. cerevisiae expressing SARS-CoV PLpro, growth rescue; Potency, µM (series often up to 32.9 µM), for inactives: at the top dose activity, positive = growth rescue, hits mostly activators; 330,000 compounds, 0.19% hits; AID 485353; calls by dose curve; note: 0% is about no effect; nearly all actives have a fitted effect of over 55% in size
Pf growth 48h – P. falciparum growth inhibition at 48 hours (one generation); 310,000 compounds, 5.9% hits; P. falciparum luciferase growth in erythrocytes, 48 h; AID 504832; Potency, µM (highest dose often 28.7 µM), inactives show at the top dose activity change, negative = inhibition, most hits filed as inhibitors; note: % is set by controls: 0 for no effect and ±100 for the full control effect
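Here the parasites carry a stable luciferase gene and grow inside erythrocytes in Albumax-based RPMI medium with compound for one erythrocytic cycle. Activity is scored as loss of luminescent signal.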
Pf growth 96h – P. falciparum growth inhibition at 96 hour, primary screen for plastid delayed-death inhibitors | P. falciparum luciferase reporter growth, 96 h | Potency, µM (highest dose often 28.7 µM), inactives show top-dose activity change, negative = inhibition, hits mostly inhibitors | 320,000 compounds, 6.9% hits | AID 504834; note: % is set by controls: 0 for no effect and ±100 for the full control effect
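Two-generation exposure (96 h) targets delayed-death phenotype. Reporter parasites carrying integrated firefly luciferase, in red cells at 2% hematocrit and 0.05% parasitemia final, kept at 37 C, 5% CO2; luminescence loss indicates inhibition.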
AmpC inh no detg – AmpC beta-lactamase inhibition without detergent | P00811 | Potency, µM (series often up to 57.1 µM), inactives show at the highest dose activity change, negative = inhibition, hits mostly inhibitors | 330,000 compounds, 0.52% hits | AmpC nitrocefin hydrolysis, absorbance 480 nm, 0.0001% Triton;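 note: plate controls were no compound for no effect and no enzyme for full effect; nearly all actives have a fitted effect of over 20% in size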
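20 mM phosphate pH 7.0 + 0.01% (detergent screen) or 0.0001% Triton X-100; 5.3 nM AmpC reagent; cpd preinc 15 min RT; nitrocefin (800 uM stock) to start; A480 q20 s × 4 min; Activity was normalised to no-enzyme and no-compound control wells.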
Starred values were filed as active, the others as inactive; ? = inconclusive; / = not tested or not shown; ! = a repeat was not active; [ ] = dose if it differs, or a comment. The list is not random: actives were taken first. Their share in the collection is about 12%. Unless noted, calls come from the whole dose curve; as a rule, active = well fitted curve in the direction sought with a large enough effect; inconclusive = small, poorly fitted or top-dose-only effect, or another doubt; inactive = no such curve, though single readings can be large; an effect the other way counts as inactive or inconclusive. Potency is the fitted concentration of half-maximal effect.

SMILES	Sm TGR inh	AmpC detergent	SARS PLpro yeast	Pf growth 48h	Pf growth 96h	AmpC inh no detg
COc1ccccc1CNC(=O)c1ccc2c(c1)nc(C)n2-c1cccc(C)c1	2.0%	-1.0%	/	/	/	/
O=C(OCC(=O)N1CCCC1)c1ccccc1C(=O)c1ccccc1	-5.9%	-6.4%	-8.2%	8.2%	4.6%	-2.3%
Cn1nc(C(=O)OCC(=O)Nc2ccc(SC(F)F)cc2)c2ccccc2c1=O	/	/	-12.5%	/	/	13.8%
COC(=O)C1=C(c2ccc(-c3ccccc3)c(F)c2)C[C@@H]2CC[C@H]1N2C(=O)NCCNC(C)=O	-9.0%	-6.8%	0.8%	?	-5.9%	192.3%
COc1ccc(N2C(=O)CC(Sc3nnc(-c4ccccc4F)n3C)C2=O)cc1 (centres undefined)	2.82µM*	10.5%	0.3%	10.9%	1.5%	-10.2%
Cc1cc(Nc2cccc(C(F)(F)F)c2)nc2ccc(NC(=O)c3cncc(Br)c3)cc12	5.0%	19.2%	/	/	/	/
COC(C(=O)Nc1ccccc1C(=O)N1CCOCC1)c1ccccc1 (centres undefined)	-5.9%	-6.7%	-1.8%	97.8%	-4.6%	-8.7%
CCN(CC)CCNC(=O)C1CCC(=O)N(c2ccc(OC)cc2)C1c1ccc(F)cc1 (centres undefined)	5.9%	-9.3%	1.6%	7.1%	57.5%	-5.5%
COc1ccc(-c2cc(-n3c(C(F)(F)F)nc4ccccc43)n(CCC#N)n2)cc1	13.5%	0.3%	-26.7%	13.1µM*	/	86.0%
COc1ccc(NC(=O)CN(C)C(=O)C(Sc2ccccc2)c2ccccc2)cc1 (centres undefined)	-0.9%	-0.9%	10.6%	?	?	-19.8%
COc1ccc2cc(-c3nc4ccc(C(=O)O)cc4[nH]3)c(=O)oc2c1	-7.7%	-1.0%	/	/	/	/
C=CCNc1nc(-c2ccccn2)nnc1-c1ccccc1	-10.2%	3.1%	-33.8%	/	1.65µM*	-1.0%
CC1(C)CC(=O)C(C=NCCN2CCN(C(=O)CCl)CC2)=C(O)C1	17.8µM*	0.4%	-3.7%	?	?	-1.5%
CCOC(=O)CSC1=Nc2ccccc2C2=NC(CC(=O)NCc3cccs3)C(=O)N12 (centres undefined)	-1.0%	1.5%	4.1%	10.4µM*	?	-5.7%
CN(C)[C@@H]1C(=O)C(C(N)=O)=C(O)[C@@]2(O)C(=O)C3=C(O)c4c(O)cccc4[C@@](C)(O)[C@H]3[C@H](O)[C@@H]12	8.91µM*	?	13.0%	13.5µM*!	3.79µM*!	-23.1%
O=C(N/N=C/c1ccccn1)c1cccc(S(=O)(=O)N2CCCC2)c1	6.6%	7.7%	-3.0%	-15.3%	10.8%	-7.7%
Cc1ccc(NC(=O)COC(=O)c2ccc(Cl)cc2)cc1S(=O)(=O)N(C)C	0.8%	5.9%	2.2%	?	0.4%	-29.2%
Cc1ccc(S(=O)(=O)N2CCN(C)CC2)cc1[N+](=O)[O-]	-26.7%	0.3%	-15.7%	31.8%	214.5%	-4.3%
CCC(C)(C)NC(=O)C(c1ccncc1)N(C(=O)c1sc(C)nc1C)c1ccc(C)cc1 (centres undefined)	12.8%	7.2%	0.7%	9.28µM*	19.6%	159.4%
c1nc2n(n1)C1=C(CCCC1)C1(CCCCC1)N2	8.6%	?	0.4%	?	2.62µM*	-5.8%
COc1ccc2cc(CCNC(=O)c3ccc(S(=O)(=O)N4CCOCC4)cc3)c(=O)[nH]c2c1	1.3%	-12.3%	0.8%	10.4µM*	?	56.6%
Cc1ccc2c(c1)C(c1ccncc1)=NNC(c1ccc(C(C)C)cc1)=N2	0.7%	-7.0%	10.8%	?	?	-24.2%
O=C(O)CSc1cc(NS(=O)(=O)c2ccc(Cl)cc2)c2ccccc2c1O	7.08µM*	4.7%	-12.0%	?	?	-45.8%
O=C(O)Cn1nnnc1-c1ccc(F)cc1	?	-0.1%	-0.5%	-6.4%	/	-28.4%
CC(C)c1nn2c(=O)cc(COC(=O)c3cccs3)nc2s1	1.7%	-6.7%	/	/	/	/
SMILES	Sm TGR inh	AmpC detergent	SARS PLpro yeast	Pf growth 48h	Pf growth 96h	AmpC inh no detg
Cc1cc(C)cc(-n2ccn(Cc3ccc(F)cc3)c(=O)c2=O)c1	-6.7%	7.8%	/	/	/	/
COc1ccc(/C=N/NC(=O)CN(C)C(=O)OCc2ccccc2)cc1OC	4.6%	-1.9%	1.1%	0.0%	?	4.7%
CC1(C)CC(=O)C(C=NCCc2ccc(O)cc2)=C(O)C1	3.0%	-8.7%	1.3%	-13.9%	5.22µM*	-14.6%
CNc1nnc(Sc2ncccc2[N+](=O)[O-])s1	?	3.6%	0.5%	9.28µM*	?	-11.1%
Cc1ccc(S(=O)(=O)N(Cc2n[nH]c(=S)n2-c2ccccc2)c2ccccc2)cc1	-17.3%	2.0%	0.4%	2.33µM*	?	-42.4%
CCn1c(CNC(=O)Cc2ccc(OC)cc2)nnc1SCC(=O)c1ccccc1	31.6µM*	?	-2.3%	12.6%	-5.4%	50.0%
COCc1cc(C)nc(OC)c1C(N)=O	-4.2%	2.1%	2.8%	-8.0%	4.7%	-11.8%
NC(=O)C1CCN(c2nc(-c3ccccc3[N+](=O)[O-])cs2)CC1	/	/	/	8.9%	-0.4%	/
O=C(CCS(=O)(=O)c1ccccc1)Nc1ncc([N+](=O)[O-])s1	44.7µM*	?	-9.9%	?	-3.2%	-3.2%
CC(NC(=O)Cn1cnnn1)C12CC3CC(CC(C3)C1)C2 (centres undefined)	-25.7%	-16.1%	4.2%	28.9%	32.9%	-8.2%
CCCC1=[N+](CC(C)=O)CCn2c(C)ccc21	28.2µM*	1.3%	2.1%	?	13.3%	-0.7%
CCOC(=O)c1ccc[n+](CC(=O)c2ccc(OC)cc2)c1	0.0%	-4.1%	4.2%	-4.7%	11.5%	-8.8%
CC(=O)Oc1c(Cl)cc(Cl)cc1/C=C/c1ccc2ccccc2n1	8.3%	-2.2%	2.2%	-11.2%	-11.8%	-25.3%
CCn1cc(CN2CCCC(C(=O)c3ccc(-c4ccccc4)cc3)C2)cn1 (centres undefined)	5.6%	-3.7%	-0.7%	41.7%	-17.7%	-1.5%
CCc1cc(=O)oc2cc(C)cc(OC(C)C(=O)NCCCN3CCCC3=O)c12 (centres undefined)	3.3%	1.7%	-1.9%	?	?	23.3%
O=C(NC1CCCCC1)c1ccc([N+](=O)[O-])o1	-32.3%	-6.0%	1.0%	10.4µM*	-9.7%	1.2%
COc1cc(/C=C/C(=O)Nc2cccnc2)cc(OC)c1OC	0.6%	4.4%	2.3%	-15.6%	9.28µM*	16.2%
